PubChem BioAssay (NCI)
The panel holds about 83,000 compounds, 20% with a hit somewhere; the sample as a whole holds those more often.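 The endpoint reported here, percent growth, reads 100 for growth as untreated, 0 for no net growth and -100 for all cells dead.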 Activity calls are given as the source filed them. Rule for the calls: active = growth percent below 10; inactive = the rest.

Key:
Experiment in all cases: NCI-60 one-dose screen, 48 h (100 = growth as untreated, 0 = no growth, -100 = all killed)
Conditions in all cases: 10 µM unless noted
[1] = test system: T-47D breast
[2] = test system: BT-549 breast
[3] = test system: MDA-MB-435 melanoma
[4] = test system: SW-620 colon
[5] = test system: MCF7 breast
[6] = test system: HCT-116 colon
[7] = test system: HCC-2998 colon
[8] = test system: KM12 colon

Measured: growth

CCN(CCO)CCNc1ccc(C)c2sc3cc(OC)ccc3c(=O)c12
inactive: [1] 90.1% | [2] 88.7% | [3] 86.2% | [4] 38.4% | [5] 52.6% | [6] 20.5% | [7] 64.5% | [8] 69.2%

COc1cc2c(c3c1c(=O)c1cccc(F)c1n3C)C=CC(C)(C)O2
inactive: [1] 89.2% | [2] 100% | [3] 94.9% | [4] 113% | [5] 44.6% | [6] 92.8% | [7] 101% | [8] 76.6%

CCOC(=O)/C(C#N)=C(/CC)OCC
inactive: [1] 100% | [2] 95.2% | [3] 105% | [4] 102% | [5] 94.9% | [6] 92% | [7] 113% | [8] 97.7%

O=C(NC(=S)NNC(=S)NNc1ccccc1)c1ccccc1
inactive: [1] 18.4% | [2] 49.5% | [4] 24.4% | [6] 24.3% | [7] 50.7% | [8] 59%
active: [3] 4.94% | [5] 8.12%

CCCCS(=O)(=O)c1cc(Nc2ccc(O)c3c2C(=O)c2ccccc2C3=O)ccc1C
inactive: [1] 75.6% | [2] 91.6% | [4] 103% | [5] 33.8% | [6] 78.7% | [7] 67% | [8] 73.4%
active: [3] -85.7%

c1ccc2[nH]c(-c3ccc(OCCCCCOc4ccc(-c5nc6ccccc6[nH]5)cc4)cc3)nc2c1
inactive: [7] 14.8% | [8] 23.5%
active: [1] -60.3% | [2] -13.5% | [3] 8.59% | [4] -3.03% | [5] -39.3% | [6] -21.8%

COc1cc(OC)c2c(=O)cc(-c3ccccc3)oc2c1
inactive: [1] 91.2% | [2] 109% | [3] 95.8% | [4] 89.7% | [5] 102% | [6] 88.9% | [7] 97% | [8] 106%

COc1ccc(-c2nc(SCC(C)C)nc(Nc3ccccc3)c2C#N)cc1
inactive: [1] 51.3% | [2] 101% | [3] 92.8% | [4] 67.8% | [5] 75.7% | [6] 38.5% | [7] 99.3% | [8] 97.9%

CCCC[N+](C)(N)CCCC
inactive: [1] 87.9% | [2] 90.9% | [3] 102% | [4] 101% | [5] 97.7% | [6] 97.7% | [7] 111% | [8] 105%

O=C(C(=O)N1CCOCC1)c1ccc(O[C@H]2O[C@H](CO)[C@@H](O)[C@H](O)[C@@H]2O)cc1
inactive: [1] 107% | [2] 99.3% | [3] 108% | [4] 107% | [5] 100% | [6] 96.6% | [7] 79% | [8] 110%

Nc1nc2c(c3cnccc13)C(c1ccc(Cl)c(Cl)c1)Cc1cnccc1-2 (stereo unspecified)
inactive: [1] 16.9%
active: [2] -39.1% | [3] -53% | [4] 3.85% | [5] 0.513% | [6] -37.8% | [7] -75.7% | [8] -34.8%

COc1ccc(Nc2c3ccccc3nc3ccccc23)cc1
inactive: [1] 30.6% | [2] 42.2% | [3] 31.3% | [4] 24.2% | [5] 11.5% | [6] 13% | [7] 46% | [8] 37.6%

CCOC(=O)CSSCC(=O)OCC
inactive: [1] 94.4% | [2] 110% | [3] 99.4% | [4] 111% | [5] 95.2% | [6] 108% | [7] 108% | [8] 105%

COc1cc2c(/C=C3\C(=O)Nc4ccc(Br)cc43)c(Cl)n(C)c2cc1C
inactive: [1] 64.4% | [2] 35.1% | [4] 31.9% | [5] 23.9%
active: [3] 7.32% | [6] 5.1% | [7] -39.4% | [8] -21.5%

COC(=O)c1c[n+]([O-])ccc1OC
inactive: [1] 114% | [2] 111% | [3] 102% | [4] 109% | [5] 101% | [6] 113% | [7] 104% | [8] 111%

COc1ccc(-c2nc(N)n(C(=S)Nc3ccccc3)n2)cc1
inactive: [1] 84.8% | [2] 102% | [3] 107% | [4] 99% | [5] 89.1% | [6] 98.3% | [7] 107% | [8] 95.5%

CCCCCCCCCCCCCCCCC(=O)O.CCCCCCCCCCCCCCCCCC(=O)O.CCCCCCCCCCCCCCCCCC(=O)O.CCCCCCCCCCCCCCCCCC(=O)O.CCCCCCCCCCCCCCCCCC(=O)O.CO[CH-]OC12COC1CC(O)C1(C)C(O)C(OC(C)O)C3=C(C)C(OC(=O)C(O)C([NH-])c4ccccc4)CC(O)(C(OC(=O)c4ccccc4)C21)C3(C)C.[Cu+].[Zn].[Zn].[Zn].[Zn].[Zn] (stereo unspecified)
inactive: [1] 45.9% | [2] 46.2% | [3] 10.9% | [4] 44.7% | [5] 22.1% | [6] 13.3% | [7] 21.6% | [8] 19.9%

CC(C)OC(=O)Nn1cnc2ccccc21
inactive: [1] 114% | [2] 116% | [3] 110% | [4] 111% | [5] 120% | [6] 87.4% | [7] 105% | [8] 114%

COc1ccccc1Nc1nnc(COc2ccc(CNC(=O)CCCC/C=C/C(C)C)cc2OC)o1
inactive: [1] 76.1% | [2] 85.6% | [3] 103% | [4] 105% | [5] 87.1% | [6] 86.8% | [7] 105% | [8] 95.5%

Ic1ccc(SSc2ccc(I)cc2)cc1
inactive: [1] 79.7% | [2] 41.5% | [3] 100% | [4] 106% | [5] 92.4% | [6] 83.7% | [7] 104% | [8] 82.2%

Cc1ccnc2c(NC(C)CCCN)cc(O)c(O)c12 (stereo unspecified)
inactive: [1] 106% | [2] 92.1% | [3] 103% | [4] 100% | [5] 31.5% | [6] 99.7% | [7] 91.6% | [8] 109%

COc1ccc2sc(-n3nc4nc5n(c(=O)c4c3N)-c3ccccc3Sc3ccccc3-5)nc2c1
inactive: [1] 29.2% | [2] 73.2% | [3] 79.5% | [4] 95.6% | [5] 54.2% | [6] 65.7% | [7] 93.6% | [8] 81.4%

Nc1nc2c(c3cnccc13)C(c1cccc(Br)c1)Cc1cnccc1-2 (stereo unspecified)
active: [2] -15.6% | [3] -37.2% | [6] 3.93%
inactive: [1] 43.9% | [4] 25.9% | [5] 11.5% | [7] 34.8% | [8] 13.2%

CCCCCCC(C)N(CC(C)(C)O)C(=O)c1ccc([N+](=O)[O-])cc1 (stereo unspecified)
inactive: [1] 88.2% | [2] 99% | [3] 104% | [4] 95.8% | [5] 97.6% | [6] 91.3% | [7] 115% | [8] 103%

C[C@@H](c1ccc2c(c1)[nH]c1ccc(Cl)cc12)c1nc2ccccc2[nH]1
inactive: [1] 62.3% | [2] 83.4% | [3] 103% | [4] 95.2% | [5] 27.6% | [6] 93.5% | [7] 100% | [8] 90.7%

Clc1ccc(I)c2ccccc12
inactive: [1] 96.8% | [2] 94.6% | [3] 108% | [4] 107% | [5] 95.8% | [6] 97.4% | [7] 107% | [8] 110%

COc1ccc(Cn2cc3c(c2)-c2oncc2CC3)cc1OC
active: [3] -46.2% | [5] 7.49% | [6] 4.37% | [7] -37.5% | [8] 5.46%
inactive: [1] 47.5% | [2] 59.4% | [4] 21.9%

O=C(O)CS(=O)c1ccc(Cl)cc1 (stereo unspecified)
inactive: [1] 101% | [2] 99.8% | [3] 102% | [4] 106% | [5] 101% | [6] 97.6% | [7] 97.1% | [8] 103%

CCCCCCC(C(=O)OCC)(C(=O)OCC)C1CCCCCC1
inactive: [1] 91.9% | [2] 104% | [3] 103% | [4] 99.1% | [5] 96.3% | [6] 99% | [7] 100% | [8] 105%

O=C1C(Cl)=C(Nc2ccc(Nc3ccccc3)c(NC3=C(Cl)C(=O)c4ccccc4C3=O)c2)C(=O)c2ccccc21
inactive: [1] 14.9% | [2] 53.3% | [3] 113% | [4] 33.8% | [5] 73.7% | [6] 51.2% | [7] 55.1% | [8] 31.6%

CCOC(=O)C1=NN(c2ccccc2)C2=NC(=O)/C(=C\c3cn(-c4ccccc4)nc3-c3cc4ccccc4o3)C(=O)N12
inactive: [1] 86.6% | [2] 97.4% | [3] 108% | [4] 91.9% | [5] 75.6% | [6] 89.1% | [7] 101% | [8] 97.5%

COC(=O)c1cc(Nc2ccc(O)c3c2C(=O)c2c([N+](=O)[O-])ccc(O)c2C3=O)cc(C(=O)OC)c1
active: [3] -84.4%
inactive: [1] 68.9% | [2] 44.7% | [4] 13.1% | [5] 33.3% | [6] 36.1% | [7] 36.3% | [8] 88.7%
